# Source: the supplement of paper PMC8728848
# The full list was thinned out, with the strongest signals kept by preference.
# B1: rAAL-I144G (Agrocybe aegerita), Q6WY08 (protein)
# chain: MQGVNIYNISAGTSVDLAAPVTTGDIVTFFSSALNLNAGAGNPNNTTLNLFAENGAYLLHIAFRLQENVIIFNSRQPDGPWLVEQRVSDVANQFAGIDGKAMVTVFDHGDKYQVVINEKTVIQYTKQISGLTLSLSYNATEETSGFSTVVEAVTYTGLALEHHHHHH
# B2: DC-ASGPR S+GEE (Homo sapiens) (protein)
# chain: MTRTYENFQYLENKVKVQGFKNGPLPLQSLLQRLRSGPCHLLLSLGLGLLLLVIICVVGFQNSKFQRDLVTLRTDFSNFTSNTVAEIQALTSQGSSLEETIASLKAEVEGFKQERQAVHSEMLLRVQQLVQDLKKLTCQVATINNNGEEASTEGTCCPVNWVEHQDSCYWFSHSGMSWAEAEKYCQLKNAHLVVINSREEQNFVQKYLGSAYTWMGLSDPEGAWKWVDGTDYATGFQNWKPGQPDDWQGHGLGGGEDCAHFHPDGRWNDDVCQRPYHWVCEAGLGQTSQESH
# What was measured:
# Assay in all cases: glycan array binding signal (z-score within array); higher = stronger binding
# [1] = molecular target: Fuc(a1-2)Gal(b1-3)GalNAc(b1-3)Gal(a1-4)Gal(b1-4)Glc; details: glycan notation: IUPAC condensed, linker removed; mutation: I144G
# In short: (§1)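 The binding signal is a Z-score computed within each array and averaged over linkers. Arrays of the same protein sequence at different concentrations or buffers were also averaged together. Data originate from 3228 arrays in the Consortium for Functional Glycomics database, kept only where the protein sequence was available.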
# [2] = molecular target: Fuc(a1-2)Gal(b1-3)GlcNAc(b1-3)[Fuc(a1-2)Gal(b1-3)GlcNAc(b1-6)]GalNAc; details: glycan notation: IUPAC condensed, linker removed; mutation: I144G
# In short: as §1
# [3] = molecular target: Fuc(a1-2)Gal(b1-4)[Fuc(a1-3)]GlcNAc(b1-3)[Neu5Ac(a2-6)Gal(b1-4)GlcNAc(b1-6)]Gal(b1-4)Glc; details: glycan notation: IUPAC condensed, linker removed; mutation: I144G
# In short: as §1
# [4] = molecular target: Fuc(a1-2)[Gal(a1-3)]Gal(b1-4)GlcNAc(b1-6)GalNAc; details: glycan notation: IUPAC condensed, linker removed; mutation: I144G
# In short: as §1
# [5] = molecular target: Fuc(a1-2)[GalNAc(a1-3)]Gal; details: glycan notation: IUPAC condensed, linker removed; mutation: I144G
# In short: as §1
# [6] = molecular target: Fuc(a1-2)[GalNAc(a1-3)]Gal(b1-3)GlcNAc(b1-2)Man(a1-3)[Fuc(a1-2)[GalNAc(a1-3)]Gal(b1-3)GlcNAc(b1-2)Man(a1-6)]Man(b1-4)GlcNAc(b1-4)[Fuc(a1-6)]GlcNAc; details: glycan notation: IUPAC condensed, linker removed; mutation: I144G
# In short: as §1
# [7] = molecular target: Gal(a1-3)Gal(b1-4)GlcNAc(b1-2)Man(a1-3)[Gal(a1-3)Gal(b1-4)GlcNAc(b1-2)Man(a1-6)]Man(b1-4)GlcNAc(b1-4)GlcNAc; details: glycan notation: IUPAC condensed, linker removed; mutation: I144G
# In short: as §1
# [8] = molecular target: Gal(a1-4)Gal(b1-4)GlcNAc(b1-3)Gal(b1-4)Glc; details: glycan notation: IUPAC condensed, linker removed; mutation: I144G
# In short: as §1
# Gal(b1-3)Gal(b1-4)GlcNAc = details: glycan notation: IUPAC condensed, linker removed; mutation: I144G
# In short: as §1
# [9] = molecular target: Gal(b1-3)GalNAc(b1-4)[Neu5Ac(a2-3)]Gal(b1-4)Glc; details: glycan notation: IUPAC condensed, linker removed; mutation: I144G
# In short: as §1
# [10] = molecular target: Gal(b1-4)GlcNAc(b1-3)Gal(b1-3)GalNAc; details: glycan notation: IUPAC condensed, linker removed; mutation: I144G
# In short: as §1
# Gal3S(b1-3)GalNAc = details: glycan notation: IUPAC condensed, linker removed; mutation: I144G
# In short: as §1
# [11] = molecular target: GlcA3S(b1-3)Gal(b1-4)GlcNAc(b1-2)Man; details: glycan notation: IUPAC condensed, linker removed; mutation: I144G
# In short: as §1
# [12] = molecular target: GlcA3S(b1-3)Gal(b1-4)GlcNAc(b1-3)Gal(b1-4)Glc; details: glycan notation: IUPAC condensed, linker removed; mutation: I144G
# In short: as §1
# [13] = molecular target: GlcNAc(b1-2)Man(a1-3)[GlcNAc(b1-4)][GlcNAc(b1-2)Man(a1-6)]Man(b1-4)GlcNAc(b1-4)[Fuc(a1-6)]GlcNAc; details: glycan notation: IUPAC condensed, linker removed; mutation: I144G
# In short: as §1
# [14] = molecular target: GlcNAc(b1-3)Gal(b1-3)GalNAc; details: glycan notation: IUPAC condensed, linker removed; mutation: I144G
# In short: as §1
# GlcNAc(b1-6)GalNAc = details: glycan notation: IUPAC condensed, linker removed; mutation: I144G
# In short: as §1
# [15] = molecular target: Neu5Ac(a2-3)Gal(b1-3)GalNAc; details: glycan notation: IUPAC condensed, linker removed; mutation: I144G
# In short: as §1
# [16] = molecular target: Neu5Ac(a2-3)Gal(b1-3)GalNAc(b1-3)Gal(a1-4)Gal(b1-4)Glc; details: glycan notation: IUPAC condensed, linker removed; mutation: I144G
# In short: as §1
# [17] = molecular target: Neu5Ac(a2-3)Gal(b1-3)GalNAc(b1-4)[Neu5Ac(a2-3)]Gal(b1-4)Glc; details: glycan notation: IUPAC condensed, linker removed
# In short: as §1
# [18] = molecular target: Neu5Ac(a2-3)Gal(b1-3)GalNAc6S; details: glycan notation: IUPAC condensed, linker removed; mutation: I144G
# In short: as §1
# [19] = molecular target: Neu5Ac(a2-3)Gal(b1-3)[GlcNAc(b1-6)]GalNAc; details: glycan notation: IUPAC condensed, linker removed; mutation: I144G
# In short: as §1
# [20] = molecular target: Neu5Ac(a2-3)Gal(b1-4)GlcNAc(b1-2)Man(a1-3)[GlcNAc(b1-4)][Neu5Ac(a2-3)Gal(b1-4)GlcNAc(b1-2)Man(a1-6)]Man(b1-4)GlcNAc(b1-4)GlcNAc; details: glycan notation: IUPAC condensed, linker removed; mutation: I144G
# In short: as §1
# [21] = molecular target: Neu5Ac(a2-3)Gal(b1-4)GlcNAc(b1-2)[Neu5Ac(a2-3)Gal(b1-4)GlcNAc(b1-6)]Man(a1-6)[Neu5Ac(a2-3)Gal(b1-4)GlcNAc(b1-2)Man(a1-3)][GlcNAc(b1-4)]Man(b1-4)GlcNAc(b1-4)GlcNAc; details: glycan notation: IUPAC condensed, linker removed; mutation: I144G
# In short: as §1
# [22] = molecular target: Neu5Ac(a2-3)Gal(b1-4)GlcNAc(b1-3)Gal; details: glycan notation: IUPAC condensed, linker removed
# In short: as §1
# [23] = molecular target: Neu5Ac(a2-6)Gal(b1-4)GlcNAc(b1-2)Man(a1-3)[Neu5Ac(a2-6)Gal(b1-4)GlcNAc(b1-2)Man(a1-6)]Man(b1-4)GlcNAc(b1-4)GlcNAc; details: glycan notation: IUPAC condensed, linker removed; mutation: I144G
# In short: as §1
# [24] = molecular target: Neu5Ac(a2-6)Gal(b1-4)GlcNAc(b1-2)Man(a1-3)[Neu5Ac(a2-6)Gal(b1-4)GlcNAc(b1-2)Man(a1-6)]Man(b1-4)GlcNAc(b1-4)[Fuc(a1-6)]GlcNAc; details: glycan notation: IUPAC condensed, linker removed; mutation: I144G
# In short: as §1
# [25] = molecular target: Neu5Ac(a2-6)Gal(b1-4)GlcNAc(b1-3)Gal(b1-4)GlcNAc; details: glycan notation: IUPAC condensed, linker removed; mutation: I144G
# In short: as §1
# [26] = molecular target: Neu5Ac(a2-6)Gal(b1-4)GlcNAc(b1-3)Gal(b1-4)[Fuc(a1-3)]GlcNAc(b1-3)Gal(b1-4)[Fuc(a1-3)]GlcNAc; details: glycan notation: IUPAC condensed, linker removed; mutation: I144G
# In short: as §1
# [27] = molecular target: Neu5Ac(a2-8)Neu5Ac(a2-3)Gal(b1-3)GalNAc(b1-4)[Neu5Ac(a2-3)]Gal(b1-4)Glc; details: glycan notation: IUPAC condensed, linker removed; mutation: I144G
# In short: as §1
# [28] = molecular target: Neu5Ac9Ac(a2-3)Gal(b1-3)GlcNAc; details: glycan notation: IUPAC condensed, linker removed; mutation: I144G
# In short: as §1
# Neu5Gc(a2-6)GalNAc = details: glycan notation: IUPAC condensed, linker removed; mutation: I144G
# In short: as §1
# [29] = molecular target: Neu5Gc(a2-8)Neu5Ac(a2-3)Gal(b1-4)GlcNAc; details: glycan notation: IUPAC condensed, linker removed; mutation: I144G
# In short: as §1
# [30] = molecular target: Neu5Gc(a2-8)Neu5Gc(a2-3)Gal(b1-4)GlcNAc; details: glycan notation: IUPAC condensed, linker removed; mutation: I144G
# In short: as §1
# Man(b1-4)GlcNAc = details: glycan notation: IUPAC condensed, linker removed
# In short: as §1
# [31] = molecular target: Neu5Ac(a2-3)Gal(b1-3)GlcNAc(b1-6)GalNAc; details: glycan notation: IUPAC condensed, linker removed
# In short: as §1
# [32] = molecular target: Neu5Ac(a2-3)Gal(b1-4)GlcNAc(b1-2)Man(a1-3)[Neu5Ac(a2-6)Gal(b1-4)GlcNAc(b1-2)Man(a1-6)]Man(b1-4)GlcNAc(b1-4)GlcNAc; details: glycan notation: IUPAC condensed, linker removed
# In short: as §1
# [33] = molecular target: Neu5Ac(a2-3)Gal(b1-4)GlcNAc(b1-6)GalNAc; details: glycan notation: IUPAC condensed, linker removed
# In short: as §1
# [34] = molecular target: Neu5Ac(a2-3)Gal6S(b1-4)GlcNAc; details: glycan notation: IUPAC condensed, linker removed
# In short: as §1
# [35] = molecular target: Neu5Ac(a2-6)Gal(b1-4)GlcNAc(b1-2)Man(a1-6)[Gal(b1-4)GlcNAc(b1-2)Man(a1-3)]Man(b1-4)GlcNAc(b1-4)GlcNAc; details: glycan notation: IUPAC condensed, linker removed
# In short: as §1
# [36] = molecular target: Neu5Ac(a2-6)GalNAc(b1-4)GlcNAc6S; details: glycan notation: IUPAC condensed, linker removed
# In short: as §1
# [37] = molecular target: Neu5Ac(a2-8)Neu5Ac(a2-3)Gal(b1-3)GalNAc(b1-4)[Neu5Ac(a2-8)Neu5Ac(a2-3)]Gal(b1-4)Glc; details: glycan notation: IUPAC condensed, linker removed
# In short: as §1
# [38] = molecular target: Neu5Ac(a2-8)Neu5Ac(a2-8)Neu5Ac(a2-8)Neu5Ac(a2-3)[GalNAc(b1-4)]Gal(b1-4)Glc; details: glycan notation: IUPAC condensed, linker removed
# In short: as §1
# Neu5Gc(a2-3)Gal(b1-4)Glc = details: glycan notation: IUPAC condensed, linker removed
# In short: as §1
binder,measurement,setting,value
B1,glycan array binding signal (z-score),[1],-0.112
same,glycan array binding signal (z-score),[2],-0.208
same,glycan array binding signal (z-score),[3],-0.075
same,glycan array binding signal (z-score),[4],-0.088
same,glycan array binding signal (z-score),[5],-0.166
same,glycan array binding signal (z-score),[6],-0.134
same,glycan array binding signal (z-score),[7],2.88
same,glycan array binding signal (z-score),[8],-0.026
same,glycan array binding signal (z-score),Gal(b1-3)Gal(b1-4)GlcNAc,-0.134
same,glycan array binding signal (z-score),[9],-0.191
same,glycan array binding signal (z-score),[10],-0.191
same,glycan array binding signal (z-score),Gal3S(b1-3)GalNAc,17.3
same,glycan array binding signal (z-score),[11],11.8
same,glycan array binding signal (z-score),[12],9.46
same,glycan array binding signal (z-score),[13],-0.15
same,glycan array binding signal (z-score),[14],-0.103
same,glycan array binding signal (z-score),GlcNAc(b1-6)GalNAc,-0.16
same,glycan array binding signal (z-score),[15],1.67
same,glycan array binding signal (z-score),[16],1.35
same,glycan array binding signal (z-score),[17]; mutation: I144G,1.33
same,glycan array binding signal (z-score),[18],4.09
same,glycan array binding signal (z-score),[19],1.74
same,glycan array binding signal (z-score),[20],1.63
same,glycan array binding signal (z-score),[21],-0.073
same,glycan array binding signal (z-score),[22]; mutation: I144G,-0.059
same,glycan array binding signal (z-score),[23],-0.111
same,glycan array binding signal (z-score),[24],-0.049
same,glycan array binding signal (z-score),[25],-0.176
same,glycan array binding signal (z-score),[26],-0.095
same,glycan array binding signal (z-score),[27],1.99
same,glycan array binding signal (z-score),[28],-0.174
same,glycan array binding signal (z-score),Neu5Gc(a2-6)GalNAc,-0.086
same,glycan array binding signal (z-score),[29],-0.169
same,glycan array binding signal (z-score),[30],-0.122
B2,glycan array binding signal (z-score),Man(b1-4)GlcNAc,-0.339
same,glycan array binding signal (z-score),[17],-0.329
same,glycan array binding signal (z-score),[31],4.84
same,glycan array binding signal (z-score),[32],-0.297
same,glycan array binding signal (z-score),[22],-0.325
same,glycan array binding signal (z-score),[33],4.38
same,glycan array binding signal (z-score),[34],-0.32
same,glycan array binding signal (z-score),[35],-0.355
same,glycan array binding signal (z-score),[36],0.608
same,glycan array binding signal (z-score),[37],-0.342
same,glycan array binding signal (z-score),[38],1.61
same,glycan array binding signal (z-score),Neu5Gc(a2-3)Gal(b1-4)Glc,-0.351
